# Screens from PubChem.
# This is one part of a sample in which hits are shown more often than they occur.
# AMA1 RON2 block: inhibitors of Plasmodium falciparum AMA1-RON2 interaction; AlphaScreen AMA1-biotinylated RON2 peptide binding; Potency, µM (titrated, usually from 58.2 µM), inactives show top-dose activity change, negative = inhibition, actives largely listed as inhibitors; hit rate 0.2% among 360,000; AID 720542;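 note: potency is the fitted concentration of half-maximal effect; 0% = vehicle wells and -100% = peptide control; nearly all actives have a fitted effect of over 45% in size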
#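 AMA1 (3D7) with his tag at 25 nM final met compounds first, then biotinylated RON2 peptide at 25 nM; detection used donor plus acceptor beads, 10 µg/mL apiece, read by AlphaScreen after 30 min at room temperature.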
# Cycloheximide cs: counter-screen hit for Shiga toxin inhibitors, cycloheximide | cell reporter, cycloheximide protein synthesis inhibition counterscreen | max response, % | hit rate 12% among 300,000 | AID 2314; in the data active = max response mostly above about 13%, no sharp cut-off; inactive = mostly below about 14%; note: read at 38.3 µM for the half of the compounds with a filed dose; 0% is about no effect
# AmpC detergent: inhibitors of E. coli AmpC beta-lactamase with detergent. P00811. AmpC hydrolysis of nitrocefin, absorbance 480 nm, 0.01% Triton. Potency, µM (highest dose often 114 µM), for the others: top-dose activity change, negative = inhibition, hits mostly inhibitors. hit rate 0.041% among 370,000. AID 485294;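 note: potency is the fitted concentration of half-maximal effect; 0% = no-compound wells and -100% = no-enzyme wells; nearly all actives have a fitted effect of over 25% in size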
# Target sequence (P00811 whole entry, looked up): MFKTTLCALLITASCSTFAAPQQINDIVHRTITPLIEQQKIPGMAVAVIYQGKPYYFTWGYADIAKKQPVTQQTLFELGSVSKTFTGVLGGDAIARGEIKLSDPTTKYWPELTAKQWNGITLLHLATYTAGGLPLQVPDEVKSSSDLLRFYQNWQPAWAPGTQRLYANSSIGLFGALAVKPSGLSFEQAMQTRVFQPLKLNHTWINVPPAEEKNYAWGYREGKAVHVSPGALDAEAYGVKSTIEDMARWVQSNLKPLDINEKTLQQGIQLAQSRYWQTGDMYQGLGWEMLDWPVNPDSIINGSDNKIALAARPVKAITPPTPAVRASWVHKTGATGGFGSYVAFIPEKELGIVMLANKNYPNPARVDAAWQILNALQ
#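 20 mM phosphate pH 7.0 + 0.01% (detergent screen) or 0.0001% Triton X-100; 5.3 nM AmpC reagent; cpd preinc 15 min RT; nitrocefin (800 uM stock) to start; A480 q20 s × 4 min; Activity was normalised to no-enzyme and no-compound control wells.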
# SARS PLpro yeast: SARS-CoV PLP inhibition in yeast. hit rate 0.19% among 330,000. Potency, µM (series often up to 32.9 µM), without a hit: top-dose activity, positive = growth rescue, usual class: activators. AID 485353. S. cerevisiae expressing SARS-CoV PLpro, growth rescue; calls by dose curve; note: potency is the fitted concentration of half-maximal effect; 0% is about no effect; nearly all actives have a fitted effect of over 55% in size
# AmpC inh no detg: blocks E. coli AmpC beta-lactamase in detergent-free assay; Potency, µM (titrated, usually from 57.1 µM), inactives show at the top dose activity change, negative = inhibition, hits mostly inhibitors; P00811; hit rate 0.52% among 330,000; AmpC nitrocefin hydrolysis, absorbance 480 nm, 0.0001% Triton;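 note: potency is the fitted concentration of half-maximal effect; plate controls were no compound for no effect and no enzyme for full effect; nearly all actives have a fitted effect of over 20% in size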
#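 20 mM phosphate pH 7.0 + 0.01% (detergent screen) or 0.0001% Triton X-100; 5.3 nM AmpC reagent; cpd preinc 15 min RT; nitrocefin (800 uM stock) to start; A480 q20 s × 4 min; Activity was normalised to no-enzyme and no-compound control wells.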
# Shiga toxin inh: inhibitors of Shiga toxin in Vero cells; inhibition, % at 38.7 µM; Vero cells, Shiga toxin protein synthesis inhibition reporter; hit rate 9.2% among 290,000; in the data active = inhibition mostly above about 28%, no sharp cut-off; inactive = mostly below about 43%; note: 0% is about no effect
# * hit, by the source's call; ? = inconclusive; . = not tested or not shown; + = active, no number; [ ] = remark or other dose. Unless noted, calls come from the whole dose curve; as a rule, active = well fitted curve in the direction sought with a large enough effect; inconclusive = small, poorly fitted or top-dose-only effect, or another doubt; inactive = no such curve, though single readings can be large; an effect the other way counts as inactive or inconclusive.
SMILES,AMA1 RON2 block,Cycloheximide cs,AmpC detergent,SARS PLpro yeast,AmpC inh no detg,Shiga toxin inh
O=C1CCN(C(=O)/C=C/c2ccccc2)c2ccccc21,10.4%,28.0*,6.0%,-1.2%,-5.7%,41.2*
COc1ccc([N+](=O)[O-])c(OC)c1C(=O)NC(=O)Nc1c(C)cccc1C,-5.7%,-3.5,-10.9%,-1.4%,-17.3%,-3.3
CN(C)C(=O)c1ccc(-c2cc(C(F)(F)F)nn2C)s1,-11.3%,39.2*,-1.3%,-1.5%,6.6%,53.5*
Cc1cc(C)c(S(=O)(=O)c2ccccc2C)c(SCC(C)C)n1,23.7%,-2.2,0.2%,-8.2%,0.251µM*,0.8
Cc1cc(C)cc(NC(=O)CS(=O)(=O)c2ccccc2)c1,-0.2%,-1.6,-14.0%,12.7%,-42.1%,21.3
O=C1N=C(N2CCCCC2)S/C1=C\c1ccccc1F,-18.8%,22.2*,-7.8%,-17.9%,-8.2%,60.8*
CCc1nccn1Cc1cc(C=O)ccc1OC,9.7%,-3.8,-7.1%,1.6%,2.2%,-12.0
CCOC(=O)C1(Cc2ccccc2C)CCCN(C(=O)CN2CCCCC2=O)C1 (stereo not given),-1.0%,6.6,-5.4%,-5.2%,111.8%,28.6
O=C(NC1CCCCCC1)c1ccc(Br)o1,-7.7%,13.2,-12.7%,0.4%,205.1%,37.9
Cc1ccc2oc(=O)n(CCOc3ccccc3C)c2c1,2.4%,-0.5,8.2%,0.6%,-26.1%,-5.8
CC/C(=N\Nc1ccc([N+](=O)[O-])cc1[N+](=O)[O-])c1ccc(O)cc1,-23.4%,-3.0,-3.8%,-0.2%,-58.9%,2.6
COc1ccc(CNC(=O)c2nc(S(=O)(=O)Cc3ccccc3)ncc2Cl)cc1,8.8%,28.9*,?,-8.4%,10.3%,14.5
COC(=O)C1CC2=C(CCCC2=O)N(Cc2ccccc2)C1=O (stereo not given),3.3%,.,.,.,.,.
COc1nc(-c2ccccc2)cc(-c2ccc(OC)c(OC)c2)n1,14.7%,20.7,0.3%,-17.6%,162.1%,55.8*
CN1CCN(c2ccc(-c3ccnn3C(=O)Nc3cccc(C(F)(F)F)c3)cc2)CC1,9.7%,43.2*,-4.8%,-5.6%,-9.9%,28.1
COc1cc2ccccc2cc1C(=O)Nc1ccc(C)cc1,-0.9%,25.8*,?,-9.5%,-38.9%,74.9
CN(C(=O)CNC(=O)c1ccc(Br)o1)C1CCCCC1,10.2%,20.8*,-0.3%,-2.4%,-7.8%,78.2*
CCOc1ccc(/C=N/NC(=O)c2cccc3ccccc23)c(OCC)c1,9.0%,-1.9,-12.0%,10.1%,-54.4%,-17.3
CN(C)C(=O)c1cc2c(c(-c3cccc(C4=CCCCC4)c3)n1)[C@@H](CCO)N(S(=O)C(C)(C)C)C2 (stereo not given in full),9.8%,.,.,.,.,.
CCOc1ccc(NC(=O)NCc2ccccn2)cc1,-5.0%,13.4,?,5.4%,-21.9%,38.7
Cc1ncccc1C(=O)N1CCCC(CCC(=O)N2CCN(c3ccccn3)CC2)C1 (stereo not given),-3.0%,-0.7,-2.2%,-13.8%,6.5%,-3.1
CCOC(=O)C(NC(=O)c1cccc(Cl)c1)(OCc1ccccc1)C(F)(F)F (stereo not given),-9.6%,19.8*,0.5%,-0.8%,-18.4%,+
CN(C)S(=O)(=O)c1cccc(-c2cn3cccnc3n2)c1,2.9%,4.8,3.6%,0.9%,-6.5%,2.8
COc1ccc(C(=O)Nc2ccc(NC(=O)c3ccco3)cc2)cc1,0.0%,-6.3,-10.3%,-3.5%,-12.3%,29.2
Fc1ccccc1CSc1nnc2ccc(-c3ccncc3)nn12,2.0%,12.7,0.5%,0.6%,-1.0%,6.3
SMILES,AMA1 RON2 block,Cycloheximide cs,AmpC detergent,SARS PLpro yeast,AmpC inh no detg,Shiga toxin inh
COc1ccc(-n2nc([N+](=O)[O-])c(=NCCc3ccc(Cl)cc3)n2O)cc1,-15.1%,15.7,-8.3%,-1.3%,33.6%,-3.7
CCN(CC)C(=S)SC1CCCCN(C(=O)c2ccccc2)C1=O (stereo not given),-2.0%,35.8*,10.4%,-1.2%,24.7%,57.2*
COc1ccc(NC(=O)/C(=C\c2ccc3c(c2)OCO3)NC(C)=O)cc1,-1.8%,59.0*,?,-14.1%,-14.6%,66.5*
N#Cc1nc(-c2ccc(Cl)cc2)oc1NCCc1ccccn1,-8.9%,12.2*,3.6%,3.7%,-6.7%,35.0*
CNC(=O)NC(=O)Cn1cnc2sc(-c3ccccc3)cc2c1=O,0.4%,-2.5,2.6%,0.6%,-10.4%,21.8
CCOc1ccc(/C=C/C(=O)c2c(O)c3ccccc3oc2=O)cc1,59.1%,-2.0,-4.5%,-1.9%,-24.9%,-7.5
CSc1nc2ccc(NC(=O)c3ccc(=O)[nH]c3)cc2s1,11.0%,8.6,?,3.2%,-15.4%,-5.9
COc1ccc(NC(=O)CN2c3cccc4cccc(c34)S2(=O)=O)c(OC)c1,-2.8%,14.0*,?,-1.0%,-26.0%,23.1
Cc1ccc(NC(=O)c2c(C)oc3ccc(O)c(CN4CCCCC4)c23)c(C)c1,.,.,-3.6%,.,.,.
C/C(=N\Nc1cc(C)nc(-c2ccccc2O)n1)c1ccccc1,33.0%,30.6*,7.5%,-2.0%,6.1%,151.0
CCOCCCNC(=O)c1c(NC(=O)c2cc(=O)c3cc(C)c(C)cc3o2)sc2c1CCC2,.,.,7.7%,.,.,.
CCn1c(O)c(/C=N/NC(=O)c2ccccc2)c(=O)n(CC)c1=S,102.4%,47.2*,1.7%,0.8%,-41.9%,51.9*
CCn1c(SCC(O)c2ccccc2)nnc1-c1ccccc1 (stereo not given),-1.0%,39.2*,-13.3%,0.3%,-5.9%,28.2*
Cc1csc(Nc2ccc(Cl)cc2)n1,-24.9%,23.8*,-4.6%,0.3%,-33.5%,72.8*
CCOC(=O)c1c(CS(=O)(=O)c2ccccc2)n(C)c2cc(Br)c(O)c(CN(C)C)c12,40.2%,-8.1,3.1%,0.2%,-23.6%,-3.5
C/C(CC(=O)Nc1ccc(N(C)C)cc1)=N\NC(=O)c1ccc(C(C)(C)C)cc1,69.5%,5.9,-11.5%,-5.3%,-31.4%,-10.8
CCN1CCN(Cc2c(O)ccc3c(=O)c(Oc4ccccc4C(C)C)c(C(F)(F)F)oc23)CC1,.,.,3.8%,.,.,.
CC(=O)OCc1nc2ccccc2s1,3.6%,29.3*,?,2.1%,-6.1%,91.7*
c1ccc(SCCN2CCN(c3ccccc3)CC2)cc1,-10.9%,12.8*,-0.3%,-1.4%,-23.1%,44.9
COc1ccc(C(=S)NC2CCCCC2)cc1,-2.7%,20.0*,2.2%,0.9%,-8.8%,27.0
COc1ccc(C(=O)C2CCCN(C(=O)CCc3ccccn3)C2)c(C)c1 (stereo not given),-5.9%,7.8,8.4%,0.5%,42.2%,-15.1
CCOC(=O)C1CCN(S(=O)(=O)c2c(C)[nH]c(C)c2C(=O)N2CCCCC2)CC1,-3.2%,-1.4,?,19.6%,-3.0%,10.4
COc1cccc(-c2nc(-c3ccccc3)nc(N3CCN(C)CC3)c2C#N)c1,-15.4%,-2.2,?,0.4%,181.2%,17.3
Cc1c(C#N)c(O)n(CCO)c(=O)c1N=Nc1ccc(S(N)(=O)=O)cc1,-14.6%,1.6,-0.3%,3.3%,-23.3%,-4.2
